VACV mCherry inh: qHTS for Stage-Specific Inhibitors of Vaccinia Orthopoxvirus: mCherry Reporter Primary qHTS; Potency, µM (doses to about 36.5 µM), without a hit: at the highest dose activity change, negative = inhibition, usual class: inhibitors; Vaccinia virus mCherry reporter infection, fluorescence; 0.63% of 310,000 active; calls by dose curve; tested in A549 cells; also: potency is read from the fitted curve at half-maximal effect; nearly all actives have a fitted effect of over 35% in size
Vaccinia Venus: qHTS for Stage-Specific Inhibitors of Vaccinia Orthopoxvirus: Venus Reporter Primary qHTS | 0.46% of 330,000 active | Vaccinia virus Venus reporter expression, fluorescence | Potency, µM (top dose mostly 36.5 µM), inactives show at the top dose activity change, negative = inhibition, hits mostly inhibitors; calls by dose curve; tested in A549 cells; also: potency is read from the fitted curve at half-maximal effect; nearly all actives have a fitted effect of over 30% in size
HCMV antiviral: qHTS Assay for inhibitors of the human cytomegalovirus (HCMV) | AID 1259415, 2018 | 4.5% of 410,000 active | HFF cells, HCMV-luciferase reporter, 72 h; hits give low values | activity change, negative = inhibition, % at 57.5 µM; in the data active = activity change below about -60%; inconclusive = no clear call, values can overlap the other calls; inactive = above about -39%
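After 16 h attachment at 37C, HFF cells received test compound and HCMV-luciferase (1 PFU/cell); reporter luminescence read 72 h later, data normalized against buffer-only and known inhibitor Salinomycin.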
HCV inh: qHTS Assay for Inhibitors of Hepatitis C Virus (HCV). Huh7.5.1 HCVcc-Cre infection, luciferase reporter, 44 h. Potency, µM (series often up to 41.8 µM), for inactives: at the highest dose activity change, negative = inhibition, actives largely listed as inhibitors. 3.4% of 340,000 active; active = well fitted inhibition curve with a large enough effect; inconclusive = small, poorly fitted or top-dose-only effect, or another doubt; inactive = no such curve, though single readings can be large or run the other way; also: potency is read from the fitted curve at half-maximal effect
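Whole-lifecycle infectious HCVcc-Cre system; cells 1,000/well, compound then virus (~0.5 moi) added 4 h after plating, 44 h culture. Luciferase read 15 sec following 15 min substrate incubation, room temp.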
Lassa entry inh: qHTS for Inhibitors of binding or entry into cells for Lassa Virus | Lassa virus pseudotype entry inhibition, cell reporter | Potency, µM (series often up to 37.9 µM), for the others: top-dose activity change, negative = inhibition, actives largely listed as inhibitors | 1.2% of 300,000 active; calls by dose curve; tested in HEK293 cells; also: potency is read from the fitted curve at half-maximal effect; nearly all actives have a fitted effect of over 50% in size
MARV entry inh: qHTS for inhibitors of binding or entry into cells for Marburg Virus; Marburg virus pseudotyped entry inhibition, cell reporter; Potency, µM (top dose mostly 37.8 µM), for the others: at the highest dose activity change, negative = inhibition, hits mostly inhibitors; 1.8% of 300,000 active; AID 540276, 2011; calls by dose curve; tested in HEK293 cells; also: potency is read from the fitted curve at half-maximal effect
* marks the source's active call; other numbers are inactive results; i = inactive; ? = inconclusive; nt = no result shown; [ ] = remark or other dose. Sampled rows, rich in hits. Any-hit rate of the full collection: about 7.8%. % is scaled to controls: 0 for no effect and ±100 for the full control effect.

SMILES | VACV mCherry inh | Vaccinia Venus | HCMV antiviral | HCV inh | Lassa entry inh | MARV entry inh
Cc1ccc(NC(=O)CSc2nc3ccccc3nc2N2CCOCC2)c(C)c1 | i | -5.1% | -71.4* | ? | nt | nt
CC(=O)Cc1nsc(NC(=O)c2ccccc2)n1 | nt | 6.2% | -64.3* | 22.0% | 18.0% | -1.6%
COc1ccc(-c2noc(CSCC(=O)Nc3cccc(C(F)(F)F)c3)n2)cc1OC | i | -8.6% | -4.5 | nt | -9.1%[46.1 µM] | nt
COc1ccc(CCNc2ncnc3sccc23)cc1OC | -13.1% | -18.2% | -89.2* | ? | ? | ?
CCOC(=O)c1c(CN(CC)CC)oc2ccc(OC)cc12 | -8.8% | 0.1% | 7.0 | -4.6% | -0.3% | -17.3%[46.1 µM]
CCOc1ccccc1OCCCOc1ccc([N+](=O)[O-])cc1Cl | nt | -26.9% | -17.8 | 12.6µM* | 11.2% | -1.6%[46.1 µM]
CC(=O)Nc1ccc(/C=C/c2ccccn2)cc1 | -8.7% | -8.8% | nt | nt | nt | nt
O=S(=O)(c1ccc(Br)cc1)c1nnn2c1nc(NCc1ccc3c(c1)OCO3)c1sccc12 | -14.7% | -20.8% | 13.1 | nt | 12.8%[46.1 µM] | nt
CCCCNC(=O)N[C@H]1CC[C@@]23CCCN2C(=O)CCC[C@H]3[C@H]1CCC | nt | nt | 5.0 | nt | nt | nt
C=CCOC(=O)C(C(C)=O)[C@@H](NC(=O)OC)c1cccc(F)c1 (stereo partly drawn) | nt | nt | nt | nt | nt | 12.5%[14.2 µM]
Cc1ccc(C)n1C1C(=O)N(Cc2ccc(C(C)C)cc2)c2ccc(Cl)cc21 (stereo not drawn) | nt | nt | -17.3 | nt | nt | nt
O=C(Cc1ccc(F)cc1)N/N=C/c1ccccn1 | nt | nt | -20.9 | 6.4% | -0.5% | -3.0%
Cc1cc(NC(=O)NC(=O)c2ccccc2NC(=O)CN)ccc1Oc1ncc(Br)cn1 | -22.6% | ? | -84.3* | ? | -0.4% | ?
CCc1ccc(C(=O)c2cncc(Br)c2)cc1 | -12.0% | -13.4% | -69.1* | 8.7% | 4.9% | ?
COc1cc(OC)cc(C(=O)NCC(c2cccs2)S(=O)(=O)c2ccc(F)c(C)c2)c1 (stereo not drawn) | -13.7% | -4.9% | 9.5 | nt | 12.4%[46.1 µM] | nt
CN(Cc1ccc(OCC(O)CN2CCCCC2)cc1)Cc1ccnc2ccccc12 (stereo not drawn) | ? | ? | -65.8* | 5.62µM* | nt | nt
CCOc1ccc(N(CC)C(=O)COc2cc(=O)n(C)c3ccccc23)cc1 | nt | nt | -102.8* | 11.5% | nt | nt
Cc1cc(C)c(NC(=O)CNC(=O)c2cc([N+](=O)[O-])ccc2N2CCOCC2)c(C)c1 | -1.4% | -4.6% | -3.6 | 25.1µM* | ? | ?
Cc1cc(SCC(=O)c2ccc(O)c(O)c2)nc2ccccc12 | -23.4% | -16.7% | -70.1* | ? | -4.2% | ?
Cc1cnc(-n2ncc(C(=O)NCC3CCCN(C)C3)c2C)nc1-c1cccs1 (stereo not drawn) | -10.3% | -11.2% | nt | nt | nt | nt
COc1cc(CNCCSc2nnnn2C)cc(Br)c1OCc1ccc(F)cc1 | nt | ? | -5.9 | 10µM* | -12.2% | ?
CC(C)n1ncc2c(C(=O)Nc3ccccc3SCC(N)=O)cc(C3CC3)nc21 | -17.9% | -17.3% | 0.1 | nt | nt | nt
Cc1ccc(-c2cc(C(=O)NCCc3ccccc3)c3c(-c4ccc(C)cc4)[nH]nc3n2)cc1 | ? | ? | 51.0 | nt | 0.0%[46.1 µM] | nt
NNC(=O)c1cncc(Br)c1 | -27.1% | -19.9% | 1.2 | 10.5% | -0.4% | -2.1%
CSc1ccc(CCNC(=O)c2csc3c2CCCCC3)cc1 | -13.6% | -8.1% | -1.8 | nt | nt | ?
SMILES | VACV mCherry inh | Vaccinia Venus | HCMV antiviral | HCV inh | Lassa entry inh | MARV entry inh
COc1ccc(-c2nc3cnc(Nc4ccccn4)cc3n2C)cc1OC | nt | nt | -9.6 | nt | nt | nt
CC[C@H](CO)Nc1nc(Nc2cccc(Cl)c2)c2ncn(C(C)C)c2n1 | ? | 10µM* | -65.3* | ? | nt | nt
COc1ccc(CC(=O)Nc2ccc(S(=O)(=O)NC(C)C)cc2)cc1 | nt | nt | -29.4 | ? | -7.2% | -4.5%
Nn1c(SCc2nc3ccccc3[nH]2)nnc1-c1ccccc1 | nt | nt | -1.3 | -1.7% | -8.1% | -5.3%
CC1(Cc2ccc(F)cc2)C(=O)Nc2ccc(-c3cccnc3)cc21 (stereo not drawn) | -18.3% | -7.8% | -64.3* | nt | nt | nt
CC(OCC(O)CN(C)Cc1nc2ccccc2c(=O)[nH]1)c1ccc(Cl)cc1 (stereo not drawn) | i | -29.0% | -16.1 | 10µM* | nt | nt
CCOc1cc(CNCCSc2nnnn2C)cc(Br)c1OCc1ccc(F)cc1 | -11.7% | -25.0% | -2.6 | ? | ? | ?
O=C(CCNS(=O)(=O)c1ccc2c(c1)CCCC(=O)N2)NCc1ccccc1Cl | -8.4% | -9.3% | -1.2 | nt | -6.4%[46.1 µM] | nt
Cc1cc(C(=O)COC(=O)c2n[nH]c3ccccc23)c(C)n1CC1CCCO1 (stereo not drawn) | i | -17.8% | 7.4 | ? | ? | 7.08µM*
O=C(CN1C(=O)c2ccccc2C1=O)NCC1Cc2cccc(-c3ncccn3)c2O1 (stereo not drawn) | -15.3% | -12.9% | nt | nt | nt | nt
CCN(CC)CCCNc1nc(-c2ccccc2)nc2ccccc12 | i | ? | ? | 10µM* | ? | 16.4µM*
COc1ccccc1-c1cc(C(F)(F)F)nc(S(=O)(=O)CCCC(=O)O)n1 | nt | nt | -14.1 | 27.7% | 7.3% | ?
CCOc1ccc(NC(=O)CN(c2ccc(C)cc2)S(=O)(=O)c2cccs2)cc1 | -1.4% | -6.4% | -0.2 | nt | -20.4%[46.1 µM] | -2.4%[46.1 µM]
CC(C(Sc1ccccc1N)c1ccccc1)[N+](=O)[O-] (stereo not drawn) | nt | nt | -66.8* | 7.3% | nt | nt
COc1ccc(NC(=O)Cc2c(SC)c3ccccc3n2Cc2ccccc2)cc1 | -15.2% | ? | -86.9* | 16.0% | -24.6% | ?
O=C(CNC(=O)c1cccs1)OCC(=O)c1ccc([N+](=O)[O-])cc1 | -5.8% | -3.8% | -64.7* | 9.5% | 8.7% | -24.1%[46.1 µM]
O=C(Nc1cccc(S(=O)(=O)N2CCCCC2)c1)[C@@H]1CCCN1S(=O)(=O)c1ccccc1C(F)(F)F | nt | nt | -23.3 | 14.1µM* | nt | nt
Cc1cc(C)c(S(=O)(=O)NCc2ccc3c(c2)CCN3C(=O)c2ccccc2)c(C)c1 | -18.3% | -13.0% | -60.3* | nt | 5.6%[46.1 µM] | nt
